Only some compounds are listed: those with a hit (about 2% of all), similar ones and a draw of the others.
LDHA block – LDHA (human) enzyme inhibition. P00338. 480,000 compounds, 0.15% hits. activity change, % (values are at about 110 or 230 µM). purified LDHA, NADH/diaphorase-resazurin fluorescence; stronger effect = lower value; in the data active = activity change below about -30%; inconclusive = mostly about -25% to -30%;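 also: plate controls were DMSO wells for no effect and wells without enzyme for full effect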
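Remaining NADH was detected by diaphorase (0.133 mg/mL) converting 37 µM resazurin to fluorescent resorufin, read at 0 and 20 minutes. The preceding 5-minute room-temperature reaction used 2 nM LDHA, 0.2 mM sodium pyruvate and 0.06 mM NADH at pH 7.4.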
TDP43 rescue – TDP-43 toxicity inhibition in yeast; TDP-43 expressing yeast growth rescue, BacTiter-Glo, 24 h; AID 652104; 410,000 compounds, 1.8% hits; Potency, µM (titrated, usually from 46.1 µM), for inactives: at the top dose growth rescue (activation), usual class: activators; also: potency is read from the fitted curve at half-maximal effect; % of control where 0% means no effect; nearly all actives have a fitted effect of over 50% in size
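Yeast expressing TDP-43 (pregrown in raffinose, seeded at OD600=0.02 in galactose medium) exposed to compounds 24 hr at 30 deg C. Growth read by BacTiter-Glo luminescence; rescue of toxicity appears as increased signal.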
FUS suppressor – rescues growth of FUS-expressing yeast. S. cerevisiae FUS-expressing, growth rescue, OD600, 24 h. Potency, µM (titrated, usually from 76.6 µM), actives largely listed as activators. 390,000 compounds, 0.24% hits;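 also: potency is read from the fitted curve at half-maximal effect; plate controls were DMSO vehicle for no effect and reference control for full effect; nearly all actives have a fitted effect of over 55% in size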
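Quantitative HTS measuring growth restoration of FUS-toxic yeast. Galactose-induced cells (OD 0.005) were exposed 24hr at 30C to compounds at several concentrations, then absorbance at 600 nm was recorded.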
Abeta yeast res – compounds reversing amyloid beta toxicity in yeast; 410,000 compounds, 0.063% hits; Potency, µM (series often up to 46.1 µM), usual class: activators; yeast expressing A-beta42, growth rescue, OD600, 48 h; response scale: 0% DMSO, 100% iron-clioquinol control; AID 1347071; also: potency is read from the fitted curve at half-maximal effect; nearly all actives have a fitted effect of over 55% in size
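Growth rescue measured by 600 nm absorbance after 48 h yeast culture at 30 C with compound. Values normalized between DMSO and an equimolar ferric chloride plus clioquinol control.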
aSyn rescue – rescues yeast growth from alpha-synuclein toxicity | Yeast expressing alpha-synuclein, growth rescue, BacTiter-Glo, 24 h | Potency, µM (series often up to 46.1 µM), for the others: at the highest dose growth rescue (activation), most hits filed as activators | 370,000 compounds, 0.14% hits | AID 652106; also: potency is read from the fitted curve at half-maximal effect; % of control where 0% means no effect; nearly all actives have a fitted effect of over 65% in size
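Readout is rescue of growth in alpha-synuclein-expressing yeast, so inhibitors of toxicity appear as activators. Growth after 24 hr at 30 deg C in galactose medium is quantified by luminescence.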
IDH1 R132H inh – inhibitors of human mutant IDH1 R132H; O75874; IDH1-R132H enzyme, NADPH consumption, diaphorase/resazurin fluorescence; Potency, µM (top dose mostly 76.6 µM), for the others: at the top dose activity change, negative = inhibition, most hits filed as inhibitors; 390,000 compounds, 0.093% hits; AID 602179; also: potency is read from the fitted curve at half-maximal effect; % is scaled to controls: 0 for no effect and ±100 for the full control effect; nearly all actives have a fitted effect of over 65% in size
Target sequence (O75874 whole entry R132H, stated change not applied): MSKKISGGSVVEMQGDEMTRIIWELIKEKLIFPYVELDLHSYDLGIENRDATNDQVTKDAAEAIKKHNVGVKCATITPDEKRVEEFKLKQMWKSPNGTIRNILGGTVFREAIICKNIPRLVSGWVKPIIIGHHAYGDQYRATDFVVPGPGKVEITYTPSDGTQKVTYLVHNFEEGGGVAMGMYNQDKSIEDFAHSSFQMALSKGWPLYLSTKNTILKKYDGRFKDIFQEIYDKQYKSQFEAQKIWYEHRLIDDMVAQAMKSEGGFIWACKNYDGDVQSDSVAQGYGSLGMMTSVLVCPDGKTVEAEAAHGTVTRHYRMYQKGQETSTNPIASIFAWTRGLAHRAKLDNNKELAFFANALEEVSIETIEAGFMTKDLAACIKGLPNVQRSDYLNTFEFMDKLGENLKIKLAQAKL
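IDH1-R132H (0.5 ug/mL dispensed) in pH 7.5 Tris buffer was preincubated 30 min with compound, then given a substrate mix of 0.016 mM NADPH and 2 mM alpha-KG for 80 min at room temperature; remaining NADPH was read by diaphorase/resazurin fluorescence.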
Numbers without * were called inactive; i = inactive; ? = inconclusive; / = no result given. Unless noted, calls follow the shape of the dose curve; as a rule, active = well fitted curve in the direction sought with a large enough effect; inconclusive = small, poorly fitted or top-dose-only effect, or another doubt; inactive = no such curve, though single readings can be large; an effect the other way counts as inactive or inconclusive.

SMILES	LDHA block	TDP43 rescue	FUS suppressor	Abeta yeast res	aSyn rescue	IDH1 R132H inh
O=C(/C=C/c1ccc(-c2cc(Cl)ccc2Cl)o1)c1ccccc1	-3	/	/	/	/	/
COc1cc2c(cc1[N+](=O)[O-])-c1ccc([N+](=O)[O-])cc1C2=NO	-1	10µM*	i	i	3%	-5%
CC(=O)c1cc(C(=O)c2ccccc2)sc1Nc1ccccc1	-5	35µM*	i	i	9%	3%
COc1ccc(-c2csc3ncnc(N4CCN(Cc5ccccc5)CC4)c23)cc1	-4	10%	i	i	14%	1%
COc1ccc(N(C(=O)c2snc(C(N)=O)c2N)C(C(=O)NCc2ccc(F)cc2)c2ccc(O)cc2)cc1 (stereo not given)	-4	-8%	28µM*	i	-1%	-10%
OC[C@@H]1CN(Cc2ccc(Cl)cc2)C[C@H](n2cnc3c(N4CCN(c5ccccc5)CC4)ncnc32)O1	1	32µM*	?	i	?	/
COC(=O)CC[S+](=O)([O-])c1ccc(-n2cccc2/C=C2\NC(=O)N(CC(=O)Nc3ccc(C)cc3)C2=O)cc1	-7	/	/	/	/	/
O=C(Nc1ccccc1)OCCCCOC(=O)Nc1ccccc1	-11	9%	i	i	0%	0%
COc1ccc(OCCCC(=O)Nc2nc(-c3ccccn3)cs2)cc1	1	11µM*	i	?	2%	0%
Cc1cc2c(NC3CCCCC3)ncnc2s1	-12	11µM*	i	i	-11%	3%
COC(=O)[C@]12C[C@H](CC(=O)NCC34CC5CC(CC(C5)C3)C4)C(=O)N(Cc3cccc4ccccc34)C1=C[C@H](C(C)(C)C)O[C@@H]2C	/	/	i	/	/	/
Nc1cccc(Oc2c(F)c(F)c(Oc3cccc(N)c3)c(F)c2F)c1	-5	5.6µM*	i	i	-13%	19%
Cc1cc(C(=O)CSc2nc3ccccc3o2)c(C)n1C1CC1	7	22µM*	i	i	8%	0%
CC(=O)Nc1ccc(CN2C(=O)C(Cc3ccccc3)ON=C2c2ncccc2C)cc1 (stereo not given)	-2	20%	i	i	0%	/
Cc1cc(/C=N/NC(N)=S)c(C)n1-c1ccc(Br)cc1	-1	?	i	i	-4%	-5%
Cc1nn(C(C)C)cc1N	5	/	/	/	/	/
N#Cc1ccc(/C=C2\CSc3ccccc3C2=O)cc1	0	/	/	/	/	/
O=C(Nc1ccc(Cl)c(C(F)(F)F)c1)C(=O)N1CCCCC1	-4	18µM*	/	i	10%	1%
Cc1ccnc(Nc2nc(-c3ccc(O)c(O)c3)cs2)c1	-10	/	?	i	-14%	0%
COC(=O)c1sccc1Oc1c(Cl)cccc1[N+](=O)[O-]	-13	20µM*	i	i	2%	-2%
C=CCNC(=O)NC(=O)CN1CCc2ccccc2C1	-7	/	/	/	/	/
CCNC(=O)c1cc2c(c(-c3cccc(-c4cccc(C(=O)N(C)C)c4)c3)n1)[C@@H](CCO)N(S(=O)C(C)(C)C)C2 (stereo not given in full)	0	23%	?	i	-8%	/
CCc1ccc(S(=O)(=O)NCCc2csc(-c3ccccc3)n2)s1	0	14µM*	i	i	?	6%
CCC(C)C(=O)Nc1nnc(CCc2ccccc2)s1 (stereo not given)	-6	20µM*	i	?	6%	5%
Cc1ccc(-c2csc(N)c2C#N)c(C)c1	12	/	/	/	/	/
SMILES	LDHA block	TDP43 rescue	FUS suppressor	Abeta yeast res	aSyn rescue	IDH1 R132H inh
C=CCNc1oc(COc2ccc(Br)cc2)nc1C#N	2	/	/	/	/	/
Cc1ccc(F)cc1C(=O)N1CCCC(c2cc(C(=O)Nc3ccccc3Cl)no2)C1 (stereo not given)	-18	35µM*	?	i	26%	/
CCCS(=O)(=O)N1CCN(CC2CC=CCC2)CC1 (stereo not given)	-31*	6%	i	i	-3%	13%
COC(=O)c1ccc(Cn2c(SCC(=O)NCc3ccccc3)nc3ccccc32)cc1	3	35µM*	?	i	/	-3%
COc1cc(NC(=O)c2ccccc2Cl)c2ncccc2c1	-1	20µM*	i	i	3%	5%
COc1cccc(CN2CCN(Cc3cc(OC)c(OC)c(OC)c3)CC2)c1OC	-35*	-4%	i	i	3%	-4%
